Hits are enriched below; roughly 3.8% of the tested compounds scored in any of these assays.
ADAM17 inh: ADAM17 inhibitors, primary screen, biochemical, QFRET; Disintegrin and metalloproteinase domain-containing protein 17 (Homo sapiens), P78536; recombinant ADAM17, EDANS/DABCYL FRET peptide cleavage; inhibition, % at 6.95 µM; 0.83% of 370,000 active;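 active = inhibition above the mean of compounds lying between control limits plus 3 SD, set per campaign, cut at about 8.5% in these data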;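 also: 0% = DMSO-only wells as the low control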
FGF22 binding: binders of human FGF22 protein, primary screen, FGF22 synaptogenesis inhibitor project, biophysical, thermal shift, single point | recombinant FGF22 thermal shift, SYPRO orange fluorescence; percent of sucrose octasulfate shift, DMSO zero | activity (Tm shift, normalised), % at 9.99 µM | 1.5% of 340,000 active;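 active = mean Tm shift, scaled 0 neutral to 100 positive control, at about 1.3% or above, every replicate too, limit read from the data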
Target sequence (Q9HCT0 whole entry, looked up): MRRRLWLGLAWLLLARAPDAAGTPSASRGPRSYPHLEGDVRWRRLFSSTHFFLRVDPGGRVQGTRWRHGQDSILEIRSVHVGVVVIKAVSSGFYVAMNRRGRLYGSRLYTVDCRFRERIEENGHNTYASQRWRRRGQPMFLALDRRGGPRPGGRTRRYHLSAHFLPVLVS
ADAM10 inh: human ADAM10 inhibitors, primary screen, biochemical, QFRET, HTS. recombinant ADAM10, EDANS/DABCYL FRET peptide cleavage, 3 h. 0.62% of 370,000 active. inhibition, % at 7 µM. Disintegrin and metalloproteinase domain-containing protein 10 (Homo sapiens), O14672;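 active = inhibition above a per-campaign cutoff equal to the mean of compounds falling between control-based bounds plus 3 SD, cut at about 20% in these data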;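 also: 0% = DMSO wells while the 100% control is not disclosed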
KLK7 zymogen act: proKLK7 zymogen activators, primary screen, biochemical, fluorescence intensity. purified proKLK7, EDANS-DABCYL substrate fluorescence; 100% is mature enzyme control, 0% vehicle. activation, % at 7 µM. AID 652039, 2013. Kallikrein-7 (Homo sapiens), P49862. 0.9% of 370,000 active;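 active = activation above the mean of all tested compounds plus 3 SD, computed per campaign excluding outliers beyond control limits, cut at about 13% in these data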
Target sequence (P49862 whole entry, looked up): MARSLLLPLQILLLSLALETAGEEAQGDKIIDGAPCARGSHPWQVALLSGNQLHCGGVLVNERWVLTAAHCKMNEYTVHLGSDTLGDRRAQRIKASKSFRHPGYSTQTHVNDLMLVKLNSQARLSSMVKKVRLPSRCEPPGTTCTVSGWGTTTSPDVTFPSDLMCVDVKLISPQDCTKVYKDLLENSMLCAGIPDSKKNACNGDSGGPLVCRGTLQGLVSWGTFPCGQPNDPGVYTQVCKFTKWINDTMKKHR
Ecoli rRNA inh: reduced GFP signal of wild-type E. coli, primary screen, bacterial rRNA inhibitor project, GFP/RFP fluorescence, OD600, single point; E. coli WT GFP vs humanized-ribosome RFP mutants, 24 h; active compounds read low; DMSO median 0, no signal -100; GFP signal change (wild-type ribosome), % (concentration not given with the values); 1.6% of 350,000 active;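 active = significant combined selectivity score with lowered wild-type GFP, culture density cut under 30%, mutant RFP and density less affected; inactive = any of these conditions unmet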
Numbers without * were called inactive; · = no result shown; ! = a repeat was not active.

SMILES	ADAM17 inh	FGF22 binding	ADAM10 inh	KLK7 zymogen act	Ecoli rRNA inh
CCn1c(-c2cc(-c3ccccc3)sc2N)n[nH]c1=S	-7	0	-17	-5	-30
Cc1ccc(CN2CCN(Cc3cnc(C)s3)CC2CCO)o1 (centres undefined)	-1	44*	-6	0	15
CCN1[C@@H]2Cn3c(ccc(/C=C/c4ccccc4)c3=O)[C@H]1[C@@H](C(=O)N1CCCCC1)[C@@H]2CO	·	·	·	·	0
CC(=O)OC1CCC2(C)C3CCC4(C)C(C(C)=O)CCC4C3CC3OC32C1 (centres undefined)	-1	43*	-3	0	-2
O=C(C[C@@H]1CC[C@H]2[C@@H](COC[C@@H](O)CN2C(=O)Nc2cc(Cl)cc(Cl)c2)O1)N1CCOCC1	·	0	·	·	-50
CC1=CC(C)C2(CO)COC(c3ccc(O)cc3)C1C2C (centres undefined)	1	43*	1	0	-27
COc1ccc(NCC(=O)N/N=C/c2c(C)nn(Cc3ccccc3)c2Cl)cc1	1	0	7	-1	-14*
CC1(C)C2CC=C(/C=N/NC(=O)c3ccccc3Br)C1C2 (centres undefined)	-1	43*	10	0	5
CCOC(=O)c1cccc(S(=O)(=O)N(CCO)Cc2cc3cc(OC)c(OC)cc3[nH]c2=O)c1	-13	·	-26	0	·
CCOC(=O)CC(=O)CSc1nc2c(sc(=S)n2-c2ccc(OCC)cc2)c(=O)[nH]1	1	·	4	0	-28*
CCCCNS(=O)(=O)c1ccc2nc(SCC(=O)c3ccccc3OC)[nH]c2c1	4	0	8	0	-45*
O=[N+]([O-])c1cc(C(F)(F)F)ccc1NCCc1c[nH]c2ccccc12	8	·	19	0	·
COc1ccc2c3c(n(C)c2c1)[C@H](CO)N(C(=O)Nc1ccc(F)cc1)CC31CCN(C(=O)c2ccc3c(c2)OCO3)CC1	·	·	·	·	0
CCc1noc(C)c1C(=O)OC(C)C(=O)Nc1ccc(Cl)cn1 (centres undefined)	0	0	4	1	0
Cc1ccc(S(=O)(=O)NC2c3cccc4cccc(c34)C2Sc2n[nH]c(N)n2)cc1 (centres undefined)	4	0	-1	0	·
CCCn1c(=O)c2ccccc2n2c(SCCOc3ccc(OC)cc3)nnc12	-3	0	-3	-1	-18*
CCN1C(=O)C(CC(=O)Nc2ccc(OC)cc2)N(CCCN2CCN(c3ccc(OC)cc3)CC2)C1=S (centres undefined)	1	0	5	0	-20*
COCC(=O)N[C@@H]1C=C[C@H](CC(=O)NCc2ccc(Cl)cc2)O[C@H]1CO	·	0	·	·	2
C=CCn1cccc(C(=O)Nc2ccc(Cl)cc2)c1=O	2	0	1	0	-3
O=C(C[C@@H]1CC[C@H]2[C@@H](COC[C@@H](O)CN2CC2CCCC2)O1)NCc1ccc(Cl)cc1	·	·	·	·	-62
CC(C)N1CCC(N2CCN(C3CCCCCC3)CC2CCO)CC1 (centres undefined)	-1	43*	3	1	8
C/C=C/c1ccc2c(c1)O[C@H](CN(C)CC1CC1)[C@H](C)CN([C@@H](C)CO)S2(=O)=O	·	·	·	·	7
C[C@H](CO)N1C[C@H](C)[C@@H](CN(C)C(=O)[C@H]2CCCN2C)OCc2ccccc2-c2c(n(C)c3ccccc23)C1=O	·	·	·	·	1
O=C(O)CC/C(=N\Nc1ccc(Cl)cc1)c1cccs1	0	0	1	-1	-28*
COc1ccn(C2CCCCO2)c(=O)n1 (centres undefined)	0	43*	4	0	5
SMILES	ADAM17 inh	FGF22 binding	ADAM10 inh	KLK7 zymogen act	Ecoli rRNA inh
Cc1ccc(NC(=S)Nc2ccc(OC(F)F)c(Cl)c2)cc1F	-2	43*	2	0	-60
FC(F)Sc1ccc(-n2cc(-c3ccccc3)[n+]3c2CCC3)cc1	2	·	-1	0	·
CS(=O)(=O)Nc1ccc2c(c1)[C@@H]1C[C@@H](CC(=O)NCc3ccccc3)O[C@@H](CO)[C@@H]1O2	·	0	·	·	1
CN1CCN(C(=O)C[C@H]2CC[C@H]3[C@@H](COC[C@@H](O)CN3Cc3cccc(F)c3)O2)CC1	-3	43*!	0	1	2
C[C@@H]1CCCCO[C@H](CN(C)C(=O)Nc2ccc(F)cc2)[C@H](C)CN([C@@H](C)CO)C(=O)c2cc(NC(=O)CCCN(C)C)ccc2O1	·	0	·	·	-1
CCNC(=O)C[C@H]1CC[C@H]2[C@H](COc3ccc(NC(=O)c4cccc(C(F)(F)F)c4)cc3C(=O)N2C)O1	·	0	·	·	0
Cc1ccc(SCC(=O)Nc2cc([N+](=O)[O-])ccc2O)cc1	2	43*	5	0	-13
COc1ccc2c(c1)[N+](C)(C)C(C)(C)C=C2C	-5	43*	-6	3	15
CSc1ncnc2c1ncn2CCCNc1ccc(C)c(C)c1	-5	-1	-11	1	-26*
OCC1CCN(Cc2cn(Cc3ccccc3)nc2-c2cc3ccccc3o2)CC1	1	44*	0	0	·
O=C1OCC/C1=C1/NCCNC1=O	-12	44*	-34	-1	·
O=C(CCCN1C(=O)/C(=C/c2ccccc2Cl)SC1=S)N1CCCC1	0	0	8	0	-40*
O=C(C[C@@H]1C[C@H]2c3cc(NC(=O)Nc4ccccc4)ccc3O[C@H]2[C@H](CO)O1)NCc1ccncc1	·	0	·	·	3
Cc1nc2ccc(N=NC3=C(O)CC(C)(C)CC3=O)cc2s1	5	·	-3	0	·
COc1ccc(NC(=O)Cn2nnc(-c3ccccc3F)n2)cc1	-3	·	-1	0	·
Cc1cccc(C)c1NC(=O)C1(NC(=O)C2CCC(=O)N2)CCCCC1 (centres undefined)	-3	·	2	0	·
CCc1cc(Cn2nc(-c3ccccc3)cc2C(=O)NCc2cccs2)on1	16*	0	37*	1	-9
Cc1cc(=O)oc2cc(OC(C)C(=O)NCC3CCCO3)ccc12 (centres undefined)	-32	44*	-92	1	·
Cc1cc(=O)[nH]c(=O)n1Cc1ccccc1	-3	43*	7	0	0
O=C(CSc1ncnc2[nH]ncc12)Nc1cccc(Oc2ccccc2)c1	1	0	10	-1	-43*
O=[N+]([O-])c1cc(S(=O)(=O)Nc2ccccc2)ccc1N1CCN(c2ccc(O)cc2)CC1	5	1	14	-1	-15
Cc1cc(C(=O)N/N=C/c2ccc[nH]2)n[nH]1	-1	43*	-7	0	8
C/C(=N\NC(=O)COc1ccc(C(C)(C)C)cc1)c1ccc(N2CCOCC2)cc1	0	44*	3	0	-8
COc1cccc(NC(C)(C)c2nnnn2-c2c(C)cccc2C)c1	-2	0	-5	0	-24*
CCOC(=O)c1sc(N=NC2=C(O)CCCC2=O)c(C(=O)OCC)c1C	-2	0	3	0	-26*
